Measured values published in PubChem BioAssay AID1508600 (Functional Genomics Laboratory (NCATS/FGL), 2020).
Among all 53,000 sequences or so, about 3,700 (7%) were called active. The sample as a whole holds a higher share of actives than the screen did. Values without a mark were called inactive.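 The calls were made as follows: active = gene knockdowns whose robust z-score for IL-1 alpha signal is at least 2 or at most -2, so actives lie on both sides; inactive = the rest.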

Test: Components of the Cytosolic LPS Sensing Pathway: Gene Identification via Genome-wide siRNA Screen;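 also: robust z of the log signal after scaling to non-targeting control siRNA wells of the plate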
Conditions: RAW264.7 macrophages, IL-1a HTRF, actives lie on both sides, screened at 100 nM (by protocol), cells primed 5 h with Pam3CSK4 first
Outline: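 RAW264.7; siRNA 100 nM final, RNAiMAX, 48h 37 degrees C; Pam3CSK4 5 h; LipidA + TransIT-TKO 24 h; IL-1a HTRF; CellTiter-Glo viability; robust z vs negative-control median.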

| Sequence | z-score |
| --- | --- |
| GGAGGAGCUUAGCCCUUUUTT against Bad | 2.28 (active) |
| GGCUUGUUCAAGAGAAGAUTT against Slc25a41 | 0.177 |
| GGCAGUAACUUAAAACAGATT against Mecp2 | -0.139 |
| GGUACCAGGUAUCUUCAUUTT against Pard6g | 2.95 (active) |
| GCUAAGCGGAAUGCACUCGTT against Cxcl5 | -2.23 (active) |
| CCCACUGAUGAUUACGUUCTT against Irf5 | -0.247 |
| AAUGGCAUAGGUCCUAUUATT against Tcaim | -0.011 |
| GCAACUUUAUAGCAGAAUCTT against Apbb3 | -0.874 |
| GGGUGCCUAGCAGAUGAACTT against Sp110 | -0.912 |
| CCGAUCAUUAUGAGCAUACTT against Nxf7 | -1.76 |
| GGAGAAGUCAUUGUUUUUGTT against Klhdc2 | -0.493 |
| CCUCCAGAUAACAAAUGCATT against Dlx3 | 0.335 |
| GGUAAAAUCACUUCAGAUCTT against Phb | 2.23 (active) |
| GGAGCAAAUGAUCAAUAAATT against Serpina3b | -0.364 |
| CCCGUUGUAUACAAAUACCTT against Tmem41b | 0.579 |
| GGCUAUUACCAUGGCCACUTT against Smim5 | -2.85 (active) |
| GCCUGAGUUAUGUUUAAAGTT against Pgam5 | 0.00362 |
| GGAGACACAUAGGUGUAAATT against H2-T23 | 0.458 |
| CGGCAUCCAGUCUCAGAUGTT against Coch | 1.88 |
| CCGAGUAAUUGGAAGUGGUTT against Ldha | 2.08 (active) |
| CCCUGAAAAUUAUCGAGCGTT against Galnt18 | -0.493 |
| GGUCUAUCCCAUCAUGCCUTT against Clcnka | 0.583 |
| GGUUGAGUUUCAGUGCAUCTT against Klhl28 | -0.632 |
| CGAAGGCUUUUGAAUUCAATT against Pcdh17 | 0.41 |
| GGUGCUACUCCAGAUUGACTT against Tbc1d13 | 0.63 |
| CCGUUGACCUGAAAAGGAATT against Clic4 | -0.0288 |
| GGACGCGGGAAAAAUGUUCTT against Hnrnpab | 1.37 |

| Sequence | z-score |
| --- | --- |
| GGGUACAAAGCAACAUUGGTT against Disp1 | 4.2 (active) |
| CGACUACCAACAGUUCAUATT against P2rx6 | 1.14 |
| GGGUUCAAAUAGUUUACCUTT against Tmem33 | 0.156 |
| GGGCUUCAGAAAAUCCAGGTT against Dclre1a | -0.447 |
| GGAGAAGCUGUUUGUUCUGTT against Ftcd | 0.507 |
| GGAAGAGAUUUCUAAACUUTT against Mcoln2 | -1.93 |
| CCAAUUACGGAGAUUGGAATT against Tspan6 | -0.803 |
| GGAGAUCUGUGAUGAGGUGTT against Nudt22 | 2.07 (active) |
| GGGUCUAGAGUGCAUCUUCTT against Krt78 | 0.418 |
| GCUUUUGAAUGUGUGGACUTT against Ugt2b37 | -0.938 |
| GGAAAAGGCAAUCGUUUCUTT against Mtg2 | 0.278 |
| GGAGAAGAGCAGAAUAUGCTT against Baz1a | -1.48 |
| CCAACAAUUCUGCCAAGACTT against Arrb2 | -2.57 (active) |
| GGCAGAAUACUAUAUAUAGTT against Tmx2 | 0.879 |
| GGAAACCAGACUUUCCCUATT against Vmn1r43 | -0.18 |
| GGGUUUCAACGGCUGUGACTT against Mef2d | -2.73 (active) |
| GGCUUUUGGAGAAAAAGGATT against Nus1 | 1.92 |
| GGUAGUUGUUCUAUGUUUUTT against Olfr967 | -1.07 |
| GGCUUGGUGAGCUACCUACTT against Wdr62 | -0.839 |
| GCACAACUCAGAAGUAAUUTT against Ghr | 0.271 |
| GCAUCGCUAAGUCCGUCUUTT against Aqp4 | -0.1 |
| GGUCCCUUGAUGUCGAUUATT against Stt3b | -1.15 |
| GGGUCAUGGACAAUAGAAATT against Olfr52 | -0.833 |
| GGCCUGCUACUUUUGAUGCTT against Olfr166 | 0.0524 |
| GCCAAAUCAUGGGUCUGGUTT against Npas3 | 0.969 |
| GGAGUUGAUUGAGGUAAAGTT against Mettl3 | -1.83 |
| GCUGUUUUGGUAGAUUUUGTT against Map3k8 | 0.0466 |
